The full data set covers some 8,800 targets. This sample favours those with a hit. About 0.5% of all pairs of compound and target were hits.
What was measured:
Experiment in all cases: log2 fold change, soluble protein after heating vs DMSO (PISA); higher = thermal stabilisation; K562 lysate, 10 uM; active = over 0.2 and 3.5 SD of the protein, either way, in both replicates (recomputed)
[1] = compound: NCC(=O)Nc1ccc(-n2nc(C(F)(F)F)cc2-c2ccc3c(ccc4ccccc43)c2)cc1
Method in brief: (§1)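 Pellets of K562 cells were dounce-homogenised in PBS pH 7.4 with 1 mM MgCl2, and the crude extract was held at 1 mg/mL protein for a 30 min treatment with 10 μM compound. Aliquots were heated for 3 min over 48°C-58°C and pooled before NP-40 was added to 0.5% at 4°C. The supernatant from 21,000xg for 90 min was quantified by TMTpro 16plex LC-MS/MS with channel sums equalised. Values are reported from duplicates as log-two fold change in thermal stability relative to solvent controls.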

vorinostat = compound: O=C(CCCCCCC(=O)Nc1ccccc1)NO [vorinostat]
Method in brief: as §1

silmitasertib = compound: O=C(O)c1ccc2c(c1)nc(Nc1cccc(Cl)c1)c1ccncc12 [silmitasertib]
Method in brief: as §1

[2] = compound: O=C1NC(=O)C(c2cnc3ccccn23)=C1c1cn2c3c(cc(F)cc13)CN(C(=O)N1CCCCC1)CC2
Method in brief: as §1

entospletinib = compound: c1cn2cc(-c3ccc4cn[nH]c4c3)nc(Nc3ccc(N4CCOCC4)cc3)c2n1 [entospletinib]
Method in brief: as §1

Measured: log2 fold change

ENO1 isoform 2 (UniProt P06733)
inactive: [1] -0.008 | vorinostat 0.099 | silmitasertib 0.045 | [2] 0.005 | entospletinib -0.05

ELAVL4 (UniProt P26378)
active: vorinostat -0.402
inactive: [1] 0.016 | silmitasertib -0.046 | [2] 0.004 | entospletinib -0.067

FBRSL1, A0A3B3IRR3
inactive: [1] 0.043 | vorinostat 0.142 | silmitasertib -0.013 | [2] 0.069 | entospletinib -0.087

ESYT2 (UniProt H7BXI1)
active: vorinostat 0.243
inactive: [1] -0.041 | silmitasertib -0.002 | [2] -0.002 | entospletinib 0.019

FHOD1 (UniProt Q9Y613)
Sequence of UniProt Q9Y613 (Q9Y613 whole entry, looked up): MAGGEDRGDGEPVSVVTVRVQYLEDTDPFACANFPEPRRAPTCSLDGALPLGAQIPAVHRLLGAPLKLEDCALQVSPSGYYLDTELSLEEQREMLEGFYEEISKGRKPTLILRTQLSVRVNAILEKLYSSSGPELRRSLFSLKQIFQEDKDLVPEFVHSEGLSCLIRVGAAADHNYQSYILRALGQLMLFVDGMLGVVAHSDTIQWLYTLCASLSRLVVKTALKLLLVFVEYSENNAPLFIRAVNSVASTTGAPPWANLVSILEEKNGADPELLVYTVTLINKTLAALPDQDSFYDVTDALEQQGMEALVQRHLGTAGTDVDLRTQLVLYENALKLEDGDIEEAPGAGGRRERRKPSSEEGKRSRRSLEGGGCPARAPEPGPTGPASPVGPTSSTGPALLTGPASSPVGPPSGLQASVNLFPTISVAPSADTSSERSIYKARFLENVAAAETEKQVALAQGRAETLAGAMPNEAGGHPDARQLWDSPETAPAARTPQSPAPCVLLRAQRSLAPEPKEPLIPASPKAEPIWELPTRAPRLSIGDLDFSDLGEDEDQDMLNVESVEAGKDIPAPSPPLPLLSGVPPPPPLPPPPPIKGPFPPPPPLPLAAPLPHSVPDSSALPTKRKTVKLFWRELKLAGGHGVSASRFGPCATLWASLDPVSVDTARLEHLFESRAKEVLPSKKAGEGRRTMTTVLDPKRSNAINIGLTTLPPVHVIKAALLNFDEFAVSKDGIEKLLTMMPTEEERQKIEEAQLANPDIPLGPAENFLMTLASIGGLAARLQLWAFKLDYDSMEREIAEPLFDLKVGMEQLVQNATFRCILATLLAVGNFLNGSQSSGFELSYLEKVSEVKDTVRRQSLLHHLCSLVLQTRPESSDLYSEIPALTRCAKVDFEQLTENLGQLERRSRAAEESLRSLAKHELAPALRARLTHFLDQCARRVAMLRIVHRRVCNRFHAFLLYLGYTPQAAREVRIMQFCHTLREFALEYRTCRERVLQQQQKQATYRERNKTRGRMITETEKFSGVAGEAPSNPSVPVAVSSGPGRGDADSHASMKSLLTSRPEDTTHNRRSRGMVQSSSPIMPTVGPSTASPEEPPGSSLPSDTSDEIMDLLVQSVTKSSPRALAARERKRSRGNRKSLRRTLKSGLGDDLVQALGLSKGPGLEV
active: vorinostat -0.47
inactive: [1] -0.018 | silmitasertib 0.008 | [2] -0.02 | entospletinib -0.002

FADS3 (UniProt Q9Y5Q0)
Sequence of UniProt Q9Y5Q0 (Q9Y5Q0 whole entry, looked up): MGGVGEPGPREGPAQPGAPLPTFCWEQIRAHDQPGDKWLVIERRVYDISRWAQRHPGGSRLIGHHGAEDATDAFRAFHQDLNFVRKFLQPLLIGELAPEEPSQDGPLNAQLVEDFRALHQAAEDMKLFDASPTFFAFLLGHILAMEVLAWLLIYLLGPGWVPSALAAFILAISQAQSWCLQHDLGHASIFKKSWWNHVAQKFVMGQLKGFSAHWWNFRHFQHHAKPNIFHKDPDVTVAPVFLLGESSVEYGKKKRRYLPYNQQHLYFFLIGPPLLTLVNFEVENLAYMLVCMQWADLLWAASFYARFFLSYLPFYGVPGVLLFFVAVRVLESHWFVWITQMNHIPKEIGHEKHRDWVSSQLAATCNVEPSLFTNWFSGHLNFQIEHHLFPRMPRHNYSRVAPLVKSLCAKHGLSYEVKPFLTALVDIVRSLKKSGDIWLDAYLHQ
inactive: [1] 0.21 | vorinostat 0.247 | silmitasertib -0.126 | [2] 0.004 | entospletinib -0.185

EDARADD (UniProt Q8WWZ3)
Sequence of UniProt Q8WWZ3 (Q8WWZ3 whole entry, looked up): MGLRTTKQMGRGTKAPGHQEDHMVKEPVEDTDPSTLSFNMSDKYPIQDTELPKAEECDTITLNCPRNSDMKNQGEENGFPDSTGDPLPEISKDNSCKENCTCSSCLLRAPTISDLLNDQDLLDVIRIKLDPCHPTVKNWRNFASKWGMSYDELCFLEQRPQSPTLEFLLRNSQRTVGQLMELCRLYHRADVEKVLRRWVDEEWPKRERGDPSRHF
inactive: [1] 0.022 | vorinostat -0.168 | silmitasertib 0.02 | [2] -0.05 | entospletinib -0.057

GALNT2 (UniProt Q10471)
inactive: [1] -0.018 | vorinostat 0.069 | silmitasertib 0.008 | [2] -0.09 | entospletinib -0.034

ENO2 (UniProt P09104)
Sequence of UniProt P09104 (P09104 whole entry, looked up): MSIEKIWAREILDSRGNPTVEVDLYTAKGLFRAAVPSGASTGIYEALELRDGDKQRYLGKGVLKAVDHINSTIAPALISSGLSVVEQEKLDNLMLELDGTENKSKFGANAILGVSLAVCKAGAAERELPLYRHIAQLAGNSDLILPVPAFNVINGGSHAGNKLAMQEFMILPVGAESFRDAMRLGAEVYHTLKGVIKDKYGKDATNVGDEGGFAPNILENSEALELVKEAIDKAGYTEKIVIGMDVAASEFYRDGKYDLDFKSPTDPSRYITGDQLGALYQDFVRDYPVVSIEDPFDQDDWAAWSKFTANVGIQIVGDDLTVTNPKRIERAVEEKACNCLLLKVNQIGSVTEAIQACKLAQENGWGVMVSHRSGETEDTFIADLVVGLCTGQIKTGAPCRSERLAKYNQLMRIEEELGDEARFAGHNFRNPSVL
inactive: [1] -0.021 | vorinostat 0.03 | silmitasertib -0.014 | [2] 0.001 | entospletinib -0.068

EEF1A1P5 (UniProt Q5VTE0)
active: vorinostat -0.311
inactive: [1] 0.04 | silmitasertib -0.017 | [2] 0.005 | entospletinib 0.033

EEF1A1, A0A087WVQ9
inactive: [1] -0.025 | silmitasertib -0.002 | [2] -0.022 | entospletinib 0.015
active: vorinostat -0.541

FYB1 isoform 3 (UniProt O15117)
inactive: [1] 0.007 | vorinostat 0.002 | silmitasertib -0.021 | [2] 0 | entospletinib -0.006

GART (UniProt P22102)
Sequence of UniProt P22102 (P22102 whole entry, looked up): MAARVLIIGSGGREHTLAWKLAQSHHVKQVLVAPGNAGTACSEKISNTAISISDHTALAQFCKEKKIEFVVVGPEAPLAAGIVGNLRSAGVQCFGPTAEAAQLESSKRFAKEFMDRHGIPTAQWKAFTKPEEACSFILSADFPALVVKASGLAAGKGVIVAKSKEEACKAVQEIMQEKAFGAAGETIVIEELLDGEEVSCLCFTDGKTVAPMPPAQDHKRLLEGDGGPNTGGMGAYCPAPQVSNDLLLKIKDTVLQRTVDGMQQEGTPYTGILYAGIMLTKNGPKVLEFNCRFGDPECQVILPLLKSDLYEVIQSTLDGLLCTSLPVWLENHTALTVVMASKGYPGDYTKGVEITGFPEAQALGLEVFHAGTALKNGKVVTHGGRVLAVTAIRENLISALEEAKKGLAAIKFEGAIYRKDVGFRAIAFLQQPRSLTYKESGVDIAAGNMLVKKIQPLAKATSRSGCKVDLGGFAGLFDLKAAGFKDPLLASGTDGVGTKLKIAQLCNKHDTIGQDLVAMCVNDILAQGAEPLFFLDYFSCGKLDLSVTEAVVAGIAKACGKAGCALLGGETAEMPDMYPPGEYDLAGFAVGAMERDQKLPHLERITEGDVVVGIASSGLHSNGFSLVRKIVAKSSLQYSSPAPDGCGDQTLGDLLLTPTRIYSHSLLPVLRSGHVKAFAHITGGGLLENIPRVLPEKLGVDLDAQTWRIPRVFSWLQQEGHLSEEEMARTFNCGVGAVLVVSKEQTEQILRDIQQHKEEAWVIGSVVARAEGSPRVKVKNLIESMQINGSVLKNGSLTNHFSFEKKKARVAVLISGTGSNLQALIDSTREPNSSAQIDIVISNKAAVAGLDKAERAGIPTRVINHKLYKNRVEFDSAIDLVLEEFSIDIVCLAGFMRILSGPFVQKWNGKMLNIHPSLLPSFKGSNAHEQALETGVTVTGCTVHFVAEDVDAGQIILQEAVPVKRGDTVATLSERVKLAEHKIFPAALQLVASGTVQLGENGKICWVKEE
inactive: [1] 0.017 | silmitasertib 0.006 | [2] 0.003 | entospletinib 0.012
active: vorinostat -0.303

GALK1 isoform 2 (UniProt P51570)
inactive: [1] -0.017 | silmitasertib 0.063 | [2] 0.023 | entospletinib -0.088
active: vorinostat -0.338

FTSJ3 (UniProt Q8IY81)
inactive: [1] -0.034 | vorinostat 0.068 | silmitasertib 0.017 | [2] 0.012 | entospletinib -0.043

DTWD1 (UniProt Q8N5C7)
Sequence of UniProt Q8N5C7 (Q8N5C7 whole entry, looked up): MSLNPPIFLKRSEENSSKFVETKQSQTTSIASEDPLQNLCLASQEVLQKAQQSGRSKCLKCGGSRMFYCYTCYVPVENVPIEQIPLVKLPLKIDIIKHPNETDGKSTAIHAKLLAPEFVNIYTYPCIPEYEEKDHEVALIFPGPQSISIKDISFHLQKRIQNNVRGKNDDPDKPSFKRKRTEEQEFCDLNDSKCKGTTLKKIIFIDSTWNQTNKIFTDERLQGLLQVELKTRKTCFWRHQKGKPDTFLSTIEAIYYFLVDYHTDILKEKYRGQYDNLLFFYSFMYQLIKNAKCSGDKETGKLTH
inactive: [1] 0.059 | silmitasertib -0.022 | [2] -0.028 | entospletinib 0.036
active: vorinostat -0.27

FPGT (UniProt O14772)
inactive: [1] -0.014 | silmitasertib 0.008 | [2] -0.015 | entospletinib -0.062
active: vorinostat -0.574

EXOC2 (UniProt Q96KP1)
inactive: [1] -0.012 | silmitasertib 0.031 | [2] 0.022 | entospletinib 0.024
active: vorinostat -0.361

GAMT (UniProt Q14353)
active: vorinostat -0.423
inactive: [1] -0.046 | silmitasertib -0.008 | [2] -0.049 | entospletinib -0.001

FAM114A2 (UniProt Q9NRY5)
Sequence of UniProt Q9NRY5 (Q9NRY5 whole entry, looked up): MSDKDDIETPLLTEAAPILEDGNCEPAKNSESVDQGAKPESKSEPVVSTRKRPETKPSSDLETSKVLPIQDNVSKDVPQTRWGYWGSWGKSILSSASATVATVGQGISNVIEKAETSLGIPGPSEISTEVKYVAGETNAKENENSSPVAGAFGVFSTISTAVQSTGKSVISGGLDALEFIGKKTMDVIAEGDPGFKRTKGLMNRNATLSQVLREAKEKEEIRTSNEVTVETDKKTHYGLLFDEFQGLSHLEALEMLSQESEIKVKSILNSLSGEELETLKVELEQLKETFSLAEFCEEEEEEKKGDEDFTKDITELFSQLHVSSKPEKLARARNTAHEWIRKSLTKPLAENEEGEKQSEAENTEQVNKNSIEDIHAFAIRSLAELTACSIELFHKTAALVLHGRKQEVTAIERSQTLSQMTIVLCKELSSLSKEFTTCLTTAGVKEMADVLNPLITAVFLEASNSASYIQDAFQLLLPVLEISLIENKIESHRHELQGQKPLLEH
inactive: [1] -0.056 | vorinostat 0.262 | silmitasertib -0.015 | [2] -0.034 | entospletinib 0

FAM98A (UniProt Q8NCA5)
Sequence of UniProt Q8NCA5 (Q8NCA5 whole entry, looked up): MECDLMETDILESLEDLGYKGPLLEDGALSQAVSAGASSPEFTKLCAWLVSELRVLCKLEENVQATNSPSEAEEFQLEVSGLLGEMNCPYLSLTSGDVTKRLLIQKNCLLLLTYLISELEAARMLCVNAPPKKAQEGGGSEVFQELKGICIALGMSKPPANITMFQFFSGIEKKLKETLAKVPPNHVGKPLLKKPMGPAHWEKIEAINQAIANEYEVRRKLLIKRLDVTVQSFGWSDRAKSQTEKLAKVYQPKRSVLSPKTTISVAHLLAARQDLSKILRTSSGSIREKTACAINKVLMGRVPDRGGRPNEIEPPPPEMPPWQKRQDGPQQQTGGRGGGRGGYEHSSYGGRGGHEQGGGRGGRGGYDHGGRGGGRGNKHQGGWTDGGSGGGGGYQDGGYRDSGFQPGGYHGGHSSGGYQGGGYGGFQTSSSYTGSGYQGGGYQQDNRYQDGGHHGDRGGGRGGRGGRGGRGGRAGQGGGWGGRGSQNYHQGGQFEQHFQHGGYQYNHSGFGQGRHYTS
inactive: [1] 0.027 | silmitasertib 0.005 | [2] 0.01 | entospletinib 0.006
active: vorinostat -0.558

EIF2D (UniProt P41214)
active: vorinostat -0.385
inactive: [1] 0.03 | silmitasertib 0.032 | [2] 0.04 | entospletinib 0.02

EPHX2 (UniProt P34913)
active: vorinostat 0.243
inactive: [1] 0.002 | silmitasertib 0.002 | [2] -0.021 | entospletinib -0.058

FBXO22 (UniProt Q8NEZ5)
Sequence of UniProt Q8NEZ5 (Q8NEZ5 whole entry, looked up): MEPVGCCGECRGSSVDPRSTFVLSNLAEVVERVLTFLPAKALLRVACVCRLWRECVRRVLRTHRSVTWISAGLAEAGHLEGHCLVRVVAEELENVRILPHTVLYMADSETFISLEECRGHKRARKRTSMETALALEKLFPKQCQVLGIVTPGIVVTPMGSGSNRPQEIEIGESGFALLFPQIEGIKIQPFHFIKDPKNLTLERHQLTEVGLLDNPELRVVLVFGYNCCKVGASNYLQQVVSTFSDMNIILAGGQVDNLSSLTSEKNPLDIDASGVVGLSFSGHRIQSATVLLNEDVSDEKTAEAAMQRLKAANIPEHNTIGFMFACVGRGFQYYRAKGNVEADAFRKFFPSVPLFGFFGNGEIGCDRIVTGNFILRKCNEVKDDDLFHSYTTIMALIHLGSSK
inactive: [1] 0.014 | silmitasertib -0.022 | [2] -0.018 | entospletinib 0.014
active: vorinostat -0.477

GCDH (UniProt Q92947)
inactive: [1] 0.004 | silmitasertib 0.161 | [2] 0.187 | entospletinib 0.046
active: vorinostat 0.34

From the supplement of paper PMC10849652
